CSC inhib: cancer stem cell viability inhibitors, primary screen, luminescence; cancer stem cell-like cells viability; 300,000 compounds, 1.1% hits; inhibition, % at 7.5 µM; in the data active = inhibition above about 75%; inconclusive = no clear call, values can overlap the other calls; tested in HMLE shEcad cells
Shn3 3UTR inh: reduction of Shn3 3'UTR firefly luciferase signal, primary screen, Schnurri-3 inhibitor project, cell-based, Clone20 osteoblasts, set 2. Clone20 osteoblast Shn3 3'UTR firefly luciferase, 24 h. AID 588674, 2011. inhibition, % at 12.5 µM. 360,000 compounds, 0.52% hits;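 active = mean inhibition of at least 75% with every replicate also reaching 75%; inconclusive = mean inhibition at least 75% but some replicate below; inactive = mean inhibition below 75%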
Gli-Sufu block: Gli-Sufu pathway antagonists, primary screen, luciferase luminescence, Sufu-KO-LIGHT cells, uHTS; Sufu-KO-LIGHT fibroblasts, Gli luciferase reporter luminescence; inhibition, % at 5 µM; 340,000 compounds, 0.74% hits; AID 588413, 2011;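 active = inhibition above about 55%, limit read from the data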
PAX8 inh HTS: inhibitors of PAX8-driven TPO luciferase reporter, primary screen, RMG-I cells, single concentration; SteadyGlo, 24 h; inhibition, % at 12.6 µM; 360,000 compounds, 1.2% hits; AID 652154, 2013;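 active = mean replicate inhibition at least 60% with every replicate also reaching 60%; inconclusive = only one of the two criteria is met; inactive = mean below 60% and not all replicates reaching 60%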;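 note: luciferase light reporting Pax8 driven TPO promoter activity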
Mdm2-MdmX inh: inhibitors of human Mdm2-MdmX association, primary screen, cell-based, luminescence, split luciferase, SaOS-2, uHTS; inhibition, % at 8 µM; SaOS-2 split-luciferase Mdm2/MdmX complementation; 330,000 compounds, 3% hits;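 active = inhibition of at least 50% at 8 µM in the primary screen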
Target sequence (O15151 whole entry, looked up): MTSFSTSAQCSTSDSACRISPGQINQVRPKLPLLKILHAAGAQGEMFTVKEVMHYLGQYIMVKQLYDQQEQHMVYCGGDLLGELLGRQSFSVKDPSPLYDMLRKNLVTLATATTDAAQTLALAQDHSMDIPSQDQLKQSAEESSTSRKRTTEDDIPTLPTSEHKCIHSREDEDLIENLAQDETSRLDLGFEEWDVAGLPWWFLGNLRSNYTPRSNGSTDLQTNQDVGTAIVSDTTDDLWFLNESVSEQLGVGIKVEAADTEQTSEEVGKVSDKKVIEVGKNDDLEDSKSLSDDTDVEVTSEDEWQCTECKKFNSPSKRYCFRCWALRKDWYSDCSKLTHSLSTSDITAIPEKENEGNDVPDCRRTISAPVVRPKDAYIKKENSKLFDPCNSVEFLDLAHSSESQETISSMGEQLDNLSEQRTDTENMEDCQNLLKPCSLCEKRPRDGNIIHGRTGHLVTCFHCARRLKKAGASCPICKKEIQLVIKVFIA
Target sequence (Q00987 whole entry, looked up): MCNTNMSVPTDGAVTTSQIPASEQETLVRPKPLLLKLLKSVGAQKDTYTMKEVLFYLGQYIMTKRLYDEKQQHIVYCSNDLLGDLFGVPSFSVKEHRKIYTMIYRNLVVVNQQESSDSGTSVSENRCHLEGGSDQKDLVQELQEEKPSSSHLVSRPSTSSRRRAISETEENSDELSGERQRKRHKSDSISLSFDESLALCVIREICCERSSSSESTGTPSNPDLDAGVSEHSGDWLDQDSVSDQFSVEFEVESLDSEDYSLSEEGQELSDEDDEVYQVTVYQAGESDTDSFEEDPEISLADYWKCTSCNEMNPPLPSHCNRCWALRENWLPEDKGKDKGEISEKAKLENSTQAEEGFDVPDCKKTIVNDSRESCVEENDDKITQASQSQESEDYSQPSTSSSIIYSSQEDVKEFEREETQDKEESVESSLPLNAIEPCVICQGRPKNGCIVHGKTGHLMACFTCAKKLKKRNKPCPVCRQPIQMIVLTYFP
Beta apoptosis: inhibitors of cytokine-induced beta cell apoptosis, primary screen, luminescence; INS-1E cytokine-induced death, ATP luminescence, 48 h; percent of positive-control rescue, neutral wells zero; protection from apoptosis, % (test concentration not listed); 300,000 compounds, 0.8% hits;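 active = Every replicate reaches about 75%, or at least half do and their mean reaches it too, limit read from the data; inconclusive = At least half of replicates reach the limit but their mean does not; inactive = Under half of replicates reach the limit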;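 note: higher means more ATP so stronger rescue from cytokine killing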
Gli antag conf: Gli-SUFU pathway antagonists, confirmation, single concentration, luciferase luminescence, Sufu-KO-LIGHT cells. shares compounds with Gli-Sufu block. Gli luciferase reporter. inhibition, % at 5 µM. 2,500 compounds, 40% hits;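 active = mean inhibition at 5 µM reaching about 45%, limit read from the data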
Gli cytotox: cytotoxicity in Sufu-KO-LIGHT cells, confirmation, cytotoxicity control for Gli-SUFU antagonist project, cell-based, ATP luminescence, single concentration. 2,500 compounds, 32% hits. shares compounds with Gli-Sufu block. AID 651994, 2013. cytotoxicity, % at 5 µM;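 active = mean cytotoxicity at 5 µM above about 25%, limit read from the data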;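 note: cells exposed to compound overnight for roughly 16 to 18 hours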
Wnt3a cs: Wnt3a reporter signal inhibition, confirmation, counter-screen for Gli-SUFU antagonist project, Wnt-LIGHT cells, luminescence, single concentration. shares compounds with Gli-Sufu block. Wnt3a-driven luciferase reporter. inhibition, % at 6.25 µM. 2,500 compounds, 20% hits;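 active = mean inhibition above about 25%, limit read from the data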
Each line names hits and unclear results; the compound was inactive in the other large screens (follow-up assays come after a bar, where shown). Rows were chosen to be rich in hits. Some 4% of all compounds tested hit in one or more screens of this group.

O=C(COC(=O)c1cn(-c2ccccc2)nc1-c1ccccc1)c1ccc([N+](=O)[O-])cc1	none (no result: Shn3 3UTR inh, Gli-Sufu block, PAX8 inh HTS)
Cc1cccnc1NC(=O)c1ccc(Cl)c(S(=O)(=O)N2CCCCCC2)c1	Gli-Sufu block 84 (no result: PAX8 inh HTS) | Gli antag conf inactive | Gli cytotox inactive | Wnt3a cs inactive
FC(F)Oc1ccc(-c2c[n+]3c(n2-c2ccccc2)CCCCC3)cc1	Gli-Sufu block 60 | Gli antag conf 70 | Gli cytotox inactive | Wnt3a cs inactive
CC(=O)C1=C(C)NC(SCC(N)=O)=C(C#N)C1CC(C)C (stereo not drawn)	none (no result: CSC inhib)
CCC(=O)N(C)C[C@@H]1Oc2cc(C#CCC3CCCC3)ccc2S(=O)(=O)N([C@@H](C)CO)C[C@@H]1C	none (no result: CSC inhib, Shn3 3UTR inh, Gli-Sufu block, Mdm2-MdmX inh, Beta apoptosis)
O=C(Nc1ccccc1)N1CC(=O)N2[C@H](CO)[C@H](c3ccc(C#CC4CC4)cc3)[C@@H]2C1	none (no result: CSC inhib, Shn3 3UTR inh, Gli-Sufu block, Mdm2-MdmX inh, Beta apoptosis)
Clc1ccc(-c2c[n+](Cc3ccc(Cl)cc3Cl)c3n2CCCCC3)cc1	Gli-Sufu block 66 | Gli antag conf 75 | Gli cytotox 30 | Wnt3a cs inactive
Cc1ccc(NCC(=O)Nc2cccc(S(=O)(=O)N(C)C)c2)cc1S(=O)(=O)N1CCCCCC1	none (no result: PAX8 inh HTS) | Gli antag conf inactive | Gli cytotox inactive | Wnt3a cs inactive
CC(Oc1ccccc1)C(=O)Nc1ccc(C(N)=O)cc1 (stereo not drawn)	none (no result: CSC inhib, PAX8 inh HTS) | Gli antag conf inactive | Gli cytotox inactive | Wnt3a cs inactive
O=C(N/N=C/c1cn(CCOc2ccccc2)c2ccccc12)c1ccncc1	none | Gli antag conf inactive | Gli cytotox inactive | Wnt3a cs inactive
COc1ccc(NC(=O)Nc2ccc3c(c2)C(=O)N([C@@H](C)CO)C[C@H](C)[C@H](CN(C)C)OCCCC[C@H](C)O3)cc1	none (no result: CSC inhib, Shn3 3UTR inh, Gli-Sufu block, Mdm2-MdmX inh, Beta apoptosis)
CCCCC(=O)Nc1nc(C)c(-c2csc(Nc3ccccc3OC)n2)s1	none
Cc1cc(OCCOCCN(C)CCO)cc(C)c1Cl	none (no result: PAX8 inh HTS)
COc1ccc(-c2c[n+]3c(n2-c2ccccc2)CCCCC3)cc1	Gli-Sufu block 84, Beta apoptosis 115 | Gli antag conf 85 | Gli cytotox 35 | Wnt3a cs 34
COc1ccc(CN(C)C[C@H]2Oc3c(NC(=O)C4CCOCC4)cccc3C(=O)N([C@@H](C)CO)C[C@@H]2C)cc1	none (no result: CSC inhib, Shn3 3UTR inh, Gli-Sufu block, Mdm2-MdmX inh, Beta apoptosis)
CCN(CC)S(=O)(=O)c1cc(NC(=O)CNc2cccc(S(=O)(=O)N3CCOCC3)c2)ccc1C	Shn3 3UTR inh inconclusive, Gli-Sufu block 95 | Gli antag conf 46 | Gli cytotox 36 | Wnt3a cs inactive
CCn1c(COc2ccc3c(c2)OCO3)nnc1SCC(=O)c1ccccc1	Gli-Sufu block 67 (no result: CSC inhib, PAX8 inh HTS) | Gli antag conf inactive | Gli cytotox inactive | Wnt3a cs inactive
CN(C)S(=O)(=O)c1ccc(Cl)c(NC(=O)CN2CCCCCC2)c1	none
CCOC(=O)CNC(=O)CSc1nc(-c2ccccc2)ns1	Gli-Sufu block 62 | Gli antag conf inactive | Gli cytotox inactive | Wnt3a cs inactive
Cc1ccc(-c2nnc(N3CCC(C)CC3)c3ccccc23)cc1C	CSC inhib 96, Shn3 3UTR inh 91 | Gli antag conf inactive | Gli cytotox inactive | Wnt3a cs 27
CN1CCN(C(CNC(=O)C(=O)Nc2ccc3c(c2)OCO3)c2ccc(F)cc2)CC1 (stereo not drawn)	none (no result: Beta apoptosis) | Gli antag conf inactive | Gli cytotox inactive | Wnt3a cs inactive
O=[N+]([O-])c1ccc(/C=[N+](\[O-])[C@@H]2CCCC[C@@H]2/[N+]([O-])=C/c2ccc([N+](=O)[O-])o2)o1	Gli-Sufu block 76 | Gli antag conf 67 | Gli cytotox inactive | Wnt3a cs inactive
O=C(OCCOc1ccc(Cl)cc1)c1cc(S(=O)(=O)N2CCCCC2)ccc1N1CCOCC1	Shn3 3UTR inh 90, Gli-Sufu block 69 (no result: CSC inhib, Mdm2-MdmX inh, Beta apoptosis) | Gli antag conf 68 | Gli cytotox 32 | Wnt3a cs 26

Screening data deposited in PubChem by several laboratories.
